Drawing on PubChem BioAssay (NCATS), this text covers Potency for 40 compounds.

SMILES strings stand for the structures. Several values for one entry are separate records, joined by “and”; a condition that tells them apart may be missing. Equal values may be shown once. Records with an inconclusive call do not appear. The source holds several records for some structures; these can differ, active in one and inactive in another. Activity calls are given as the source filed them. Calls come from the whole dose curve; as a rule, active = well fitted cell-killing curve with a large enough effect; inconclusive = small, poorly fitted or top-dose-only effect, or effect the other way; inactive = no such curve, though single readings can be large or run the other way. Bridge positions count the residues as written; N and C are the ends. Square brackets hold non-standard residues; d marks the D form. Peptide text beside a SMILES is read from it. * marks the point of attachment. ξ: configuration not given here. Octanoyl(6-Me) = CCC(C)CCCCC(=O)*; ξThr(3R) = C[C@@H](O)C(N)C(=O)O; dDab = NCC[C@@H](N)C(=O)O; Dab = NCC[C@H](N)C(=O)O
Potency is the fitted concentration of half-maximal effect.

The first experiment in a line: Viability qHTS for spleen associated tyrosine kinase inhibitor (SYKi) naive MV4-11 cells (AID 1963823). Note: nearly all actives have a fitted effect of over 40% in size. The note with it: MV4-11 AML viability, CellTiter-Glo luminescence, 72 h; series mostly up to 45 µM. An outline of the steps: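 Cells: MV4-11, SYK inhibitor naive, 500 per well. Treatment: library compounds, 72 hr, 37 C, 5% CO2. Read-out: CellTiter-Glo luminescence after 10 min RT.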
In the case of `NC1CCC(N[C@@H]2C[C@H]2c2ccccc2)CC1` (some centres not stated), the Potency entry is “inactive”. For the compound `C[C@@H](NC(=O)c1ncnc(N)c1Cl)c1ncc(C(=O)Nc2cc(C(F)(F)F)c(Cl)cn2)s1`, the Potency is 9.2 µM (active).

With `C[C@H](CCC(=O)O)[C@H]1CCC2C3C[C@H](O)[C@@H]4C[C@H](O)CC[C@]4(C)C3CC[C@@]21C` (some centres not stated), the Potency result was “inactive”.

For `COc1cc2nc(N3CCCN(C)CC3)nc(NC3CCN(Cc4ccccc4)CC3)c2cc1OC`, the Potency was 2.35 µM (active). Take `Clc1ccc2c(c1)C(N1CCNCC1)=Nc1ccccc1O2`: the Potency result was “inactive”. Still for that read-out and setting: the value for `OCc1ccc(-c2ccc(-c3ccc(CO)s3)o2)s1` was 1.18 µM (active). The same measure, in the same setting: the value for `CN1CCC(=C2c3ccccc3CC(=O)c3sccc32)CC1` was 26.3 µM (active).

The nature of the next experiment: Viability qHTS for spleen associated tyrosine kinase inhibitor (SYKi) drug resistant MV4-11 cells (AID 1963824). Note: nearly all actives have a fitted effect of over 35% in size. The following applies: SYKi-resistant MV4-11 viability, CellTiter-Glo, 72 h; series mostly up to 45 µM. Put shortly:
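SYK inhibitor-resistant MV4-11 AML cells, 500 per well, added to predispensed compounds and incubated 72 hr at 37 C, 5% CO2. Viability measured by CellTiter-Glo luminescence after 10 min at room temperature.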
(In general: In qHTS, concentration-response curves come from the screen itself.)
Turning to `COc1cc2c(Oc3ccc(NC(=O)C4(C(=O)Nc5ccc(F)cc5)CC4)cc3F)ccnc2cc1OCCCN1CCOCC1`, the Potency was 0.0037 µM (active). For the compound `Oc1ccc2ccccc2c1SSc1c(O)ccc2ccccc12`, the Potency is 5.25 µM (active) and 9.2 µM (active). Same read-out and setting: as for `Cc1ccc(S(=O)(=O)Nc2nc3ccccc3nc2Nc2ccc3nsnc3c2)cc1`, the figure is 8.2 µM (active). As for `Cc1cc(O)c2c(c1)C(=O)c1cccc(O)c1C2=O`, the Potency entry was “inactive”. Take `O=C1N(c2ccccc2)c2ccccc2C1(Cc1ccncc1)Cc1ccncc1`: the Potency entry is “inactive”. Take `O=C(NCCCNc1nc(Nc2cccc(NC(=O)N3CCCC3)c2)ncc1I)c1cccs1`: the Potency is 164 nM (active) and 263 nM (active).

For `NS(=O)(=O)c1cc(Cl)c(Cl)c(S(N)(=O)=O)c1`, the Potency result was “inactive”. With `CCc1cccc2c3c([nH]c12)C(CC)(CC(=O)O)OCC3` (configuration not stated), the Potency result is “inactive”. Still for that read-out and setting: the value for `CCC(=O)N[C@H]1CC[C@H](C(=O)N(C)c2ccc(-c3nc4ccccc4o3)cc2)C1` was 14.8 µM (active); that for `CC(C)C[C@@H](N)[C@H](O)C(=O)N[C@H](C(=O)N[C@H](C(=O)N[C@@H](CC(=O)O)C(=O)O)C(C)C)C(C)C` was “inactive”; that for `CN1CCN(CCCN2c3ccccc3Sc3ccc(C(F)(F)F)cc32)CC1` was 6.99 µM (active) and 21.1 µM (active) and 11.8 µM (active). On to `Cc1c(C(=O)Nc2ccc(N3C[C@@H](C)O[C@@H](C)C3)nc2)cccc1-c1ccc(OC(F)(F)F)cc1`, for which the Potency entry is “inactive and 7.42 µM (active)”. On the same count and under the same terms, the value for `CC(C)Oc1cc(Nc2nc(N[C@@H](C)c3ccc(F)cn3)ncc2Cl)[nH]n1` was 372 nM (active) and 46.1 nM (active); that for `CCC(c1ccc(O)cc1)C(CC)c1ccc(O)cc1` (configuration not stated) was 26.3 µM (active). Same read-out and setting: the value for `CC(C(=O)O)c1cccc(C(=O)c2ccccc2)c1` (configuration not stated) was “inactive”; that for `Cc1ccn(-c2ccc(-c3ncco3)cc2)c(=O)c1-c1ccc2nc(N)ncc2c1` was 2.31 µM (active). With `c1cc(OCCN2CCCCC2)cc(-c2n[nH]c3ccc(-c4ncn[nH]4)cc23)c1`, the Potency was 1.16 µM (active). Same read-out and setting: the value for `NC(=O)c1cccc(-c2cc(Nc3ccc(OC(F)(F)F)cc3)ncn2)c1` was 9.2 µM (active) and 5.9 µM (active); that for `O=C(O)C1CCCN(CCC=C(c2ccccc2)c2ccccc2)C1` (configuration not stated) was “inactive”; that for `CCC(C)CCCCC(=O)N[C@@H](CCN)C(=O)NC(C(=O)N[C@H](CCN)C(=O)N[C@@H]1CCNC(=O)C([C@@H](C)O)NC(=O)[C@@H](CCN)NC(=O)[C@@H](CCN)NC(=O)[C@@H](CC(C)C)NC(=O)[C@H](Cc2ccccc2)NC(=O)[C@H](CCN)NC1=O)[C@@H](C)O` (stereo partly drawn) ({Octanoyl(6-Me)}-[Dab][ξThr(3R)][dDab][dDab][Dab]F[dL][dDab][dDab][ξThr(3R)]; lactam 4-C) was “inactive”. The same measure, in the same setting: as for `Clc1ccc(C(Cn2ccnc2)OCc2c(Cl)cccc2Cl)c(Cl)c1` (configuration not stated), the figure is 21.1 µM (active) and 8.33 µM (active); as for `Cc1cc(CN2CCN(c3c(Br)cnc4nc(-c5ccc(N6CCN(C)CC6)cc5)[nH]c34)CC2)no1`, 29.1 nM (active) and 105 nM (active); as for `COc1c(N2CCNC(C)C2)c(F)cc2c(=O)c(C(=O)O)cn(C3CC3)c12` (configuration not stated), 14.8 µM (active). Still for that read-out and setting: the value for `CCn1c(-c2nonc2N)nc2cnc(Oc3cccc(NC(=O)c4ccc(OCCN5CCOCC5)cc4)c3)cc21` was 3.66 µM (active) and 5.25 µM (active). Consider `COC(=O)[C@H](CCCN=C(N)N)NS(=O)(=O)c1ccc(C)cc1`, for which the Potency entry is “inactive”.

Turning to `COc1ccc2cc(-c3nc(-c4ccc(S(C)=O)cc4)[nH]c3-c3ccncc3)ccc2c1` (configuration not stated), the Potency is 9.34 µM (active) and 13 µM (active).

With `CN(C)Cc1ccc(-c2nc3cccc4c3n2CCNC4=O)cc1`, the Potency was 18.4 µM (active). As for `CC(C)(C)C(=O)OCOP(=O)(COCCn1cnc2c(N)ncnc21)OCOC(=O)C(C)(C)C`, the Potency is 944 nM (active) and 411 nM (active). As for `CCS(=O)(=O)c1cccc(-c2cc(C(=O)NC3CCN(C)CC3)c(C)c3[nH]c4ncc(C)cc4c23)c1`, the Potency is 36 nM (active) and 66.1 nM (active). The same measure, in the same setting: the value for `O=C(Nc1cccc(Cl)c1)Nc1ncc(CCNc2ncnc3ccsc23)s1` was 0.0326 µM (active).

Consider `COc1ccccc1OCCNCC(O)COc1cccc2[nH]c3ccccc3c12` (configuration not stated), for which the Potency was 11.9 µM (active). Still for that read-out and setting: as for `NCCc1ccc(O)c(O)c1`, the entry is “inactive and 18.6 µM (active)”. Still for that read-out and setting: as for `Cc1ccccc1-n1c(Cn2nc(-c3cccc(O)c3)c3c(N)ncnc32)nc2cccc(C)c2c1=O`, the figure is 11.6 µM (active). Still for that read-out and setting: as for `NC1CCC(N[C@@H]2C[C@H]2c2ccccc2)CC1` (some centres not stated), the entry is “inactive”; as for `C[C@@H](NC(=O)c1ncnc(N)c1Cl)c1ncc(C(=O)Nc2cc(C(F)(F)F)c(Cl)cn2)s1`, 16.6 µM (active); as for `C[C@H](CCC(=O)O)[C@H]1CCC2C3C[C@H](O)[C@@H]4C[C@H](O)CC[C@]4(C)C3CC[C@@]21C` (some centres not stated), “inactive”. With `COc1cc2nc(N3CCCN(C)CC3)nc(NC3CCN(Cc4ccccc4)CC3)c2cc1OC`, the Potency was 2.35 µM (active). On the same count and under the same terms, as for `Clc1ccc2c(c1)C(N1CCNCC1)=Nc1ccccc1O2`, the figure is 13.3 µM (active) and inactive. Same read-out and setting: as for `OCc1ccc(-c2ccc(-c3ccc(CO)s3)o2)s1`, the figure is 0.833 µM (active); as for `CN1CCC(=C2c3ccccc3CC(=O)c3sccc32)CC1`, 23.7 µM (active) and 20.9 µM (active).
